Results on 37 sequences are retold here after the supplement of paper PMC10681739.

Test [1] has as its target T1, ETS1 (UniProt P14921).
T1 sequence: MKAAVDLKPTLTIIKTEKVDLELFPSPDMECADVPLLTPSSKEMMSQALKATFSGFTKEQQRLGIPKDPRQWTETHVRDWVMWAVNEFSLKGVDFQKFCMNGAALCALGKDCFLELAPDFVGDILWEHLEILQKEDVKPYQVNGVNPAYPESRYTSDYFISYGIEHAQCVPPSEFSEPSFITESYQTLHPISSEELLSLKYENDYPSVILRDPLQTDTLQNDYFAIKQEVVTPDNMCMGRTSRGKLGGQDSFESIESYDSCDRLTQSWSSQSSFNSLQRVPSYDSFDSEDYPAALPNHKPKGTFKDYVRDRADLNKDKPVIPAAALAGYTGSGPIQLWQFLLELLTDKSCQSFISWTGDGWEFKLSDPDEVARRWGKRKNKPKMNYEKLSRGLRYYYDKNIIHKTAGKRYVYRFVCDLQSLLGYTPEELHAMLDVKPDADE
Briefly: ETS1 binding intensity (PBM fluorescence), ETS1 alone (arbitrary fluorescence units); higher = stronger binding. The conditions noted are these: ETS1 concentration 1 nM; RUNX1 concentration 0 nM.

Test [2] addresses RUNX1 (UniProt Q01196). As to the kind of experiment: RUNX1 binding intensity (PBM fluorescence), RUNX1 alone (arbitrary fluorescence units); higher = stronger binding. The conditions noted are these: RUNX1 concentration 2 nM; ETS1 concentration 0 nM. On the procedure:
(§1)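 Cooperative gcPBM on 36-bp genomic probes with neighbouring ETS1 and RUNX1 sites. Recombinant human RUNX1 (2 nM) was incubated alone or with ETS1 (25 nM) and detected with anti-RUNX1 antibody plus Alexa488 secondary. Values are medians over 4 replicate spots; the RUNX1+ETS1 data were normalised to the RUNX1-only data. The probes sit in constant array flanks that are not printed.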

Test [3] deals with T1, ETS1. As to the kind of experiment: ETS1 binding intensity (PBM fluorescence) in presence of RUNX1, normalised to ETS1-only experiment (arbitrary fluorescence units); higher = stronger binding. The settings on record: ETS1 concentration 1 nM; RUNX1 concentration 25 nM.
Test [4] has as its target RUNX1 (UniProt Q01196). Briefly: RUNX1 binding intensity (PBM fluorescence) in presence of ETS1, normalised to RUNX1-only experiment (arbitrary fluorescence units); higher = stronger binding. The settings on record: RUNX1 concentration 2 nM; ETS1 concentration 25 nM. As to the method:
as §1
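Wherever RUNX1 binding intensity (PBM fluorescence) in presence of ETS1, normalised to RUNX1-only experiment is given: Full-length recombinant human ETS1 or RUNX1 bound to double-stranded 36-bp genomic probes on microarrays, detected by protein-specific primary antibody and Alexa488 secondary, spot fluorescence as median of four replicate spots.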
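Wherever RUNX1 binding intensity (PBM fluorescence), RUNX1 alone is given: Full-length recombinant human RUNX1 bound to double-stranded 36-bp genomic probes on a high-density microarray, scored as Alexa488 fluorescence per spot via anti-RUNX1 antibody, median of four replicate spots.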

Chain of RUNX1 (Q01196 whole entry): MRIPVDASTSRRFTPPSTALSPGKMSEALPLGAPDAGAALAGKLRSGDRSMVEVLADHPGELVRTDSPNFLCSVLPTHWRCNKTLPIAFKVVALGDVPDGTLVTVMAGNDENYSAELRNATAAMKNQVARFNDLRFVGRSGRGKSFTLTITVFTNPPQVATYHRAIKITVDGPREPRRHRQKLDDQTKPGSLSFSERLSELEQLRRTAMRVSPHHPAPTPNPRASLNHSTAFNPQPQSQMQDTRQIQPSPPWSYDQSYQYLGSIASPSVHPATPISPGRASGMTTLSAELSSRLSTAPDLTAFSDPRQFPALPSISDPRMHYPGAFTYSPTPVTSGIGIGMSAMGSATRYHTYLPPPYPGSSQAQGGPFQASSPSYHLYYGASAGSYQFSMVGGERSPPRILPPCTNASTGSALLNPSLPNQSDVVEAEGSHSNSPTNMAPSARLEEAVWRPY

As for GCCCCCGGCTGGGCAGGATGTGGTGGCAGCTGCAGG, the results for the ETS1 binding intensity in test [1] and in test [3] were 4040 and 5380, respectively. Besides, the RUNX1 binding intensity in test [2] is 743; in test [4], 1320.

Consider ACTTTAATAGAGTCCGGATGCGGTTAGGCTGACAGA, for which the ETS1 binding intensity in test [1] is 2670; in test [3], 30400. In addition, the figures for the RUNX1 binding intensity in test [2] and in test [4] were 2000 and 7430, respectively.

AGTGGAGTAGGAACCGGAAAACCACAATAAGTCCCA: the ETS1 binding intensity in test [1] stood at 2170; in test [3], 12400. Further, the values for the RUNX1 binding intensity in test [2] and in test [4] were 1470 and 3630, respectively.

Take CCGTGGAAGGAAACGCTGCCAACCGCAACAGAAATG: the ETS1 binding intensity in test [1] is 479; in test [3] it was 2770. For the same sequence, the RUNX1 binding intensity in test [2] is 1700; in test [4] it was 3550.

On to ATCAGAGCGGAAATCTCAGTCTTGTGTGGGGACCTG, for which the ETS1 binding intensity came out at 1960 in test [1] and 1820 in test [3]. In addition, the RUNX1 binding intensity in test [2] was found to be 647; in test [4], 919.

On to CCAGCCGGAAGCCCCGCCCCCTAGAGGCACCGCGGA, for which the figures for the ETS1 binding intensity in test [1] and in test [3] were 1010 and 962, respectively. Moreover, the RUNX1 binding intensity in test [2] stood at 1000; in test [4], 1270.

Consider CGGGCTGGGAGGAAGTGATGGCTGACCACAGAGGAG, for which the results for the ETS1 binding intensity in test [1] and in test [3] were 1130 and 4610, respectively. Further, the values for the RUNX1 binding intensity in test [2] and in test [4] were 1000 and 1570, respectively.

Take GTTCTTCCACGTCCGCGTTACCCACAACGGCAGTGG: the values for the ETS1 binding intensity in test [1] and in test [3] were 564 and 606, respectively. Also, the RUNX1 binding intensity is 1020 in test [2] and 1090 in test [4].

For the sequence GCCCCTAAACCGGATGCGGCAGCCACCGCGGACCCC, the ETS1 binding intensity in test [1] was found to be 9010; in test [3] it was 16600. Further, the RUNX1 binding intensity in test [2] came out at 1290; in test [4], 3550.

In the case of GACTGGTTTCCTGGTTTTGATGTGGTTTAGAGAAAA, the ETS1 binding intensity in test [1] amounted to 504; in test [3], 630. The RUNX1 binding intensity came out at 1080 in test [2] and 2170 in test [4].

For CCCGCCGGAAGGACGCGTCTGCGTCTCTGCGGCGAG, the ETS1 binding intensity was determined as 680 in test [1] and 1010 in test [3]. In addition, the RUNX1 binding intensity in test [2] turned out to be 688; in test [4], 955.

As for TAGGCAGGCAGGATGTGCCTATAAGCCACATGAATG, the values for the ETS1 binding intensity in test [1] and in test [3] were 1930 and 2240, respectively. The values for the RUNX1 binding intensity in test [2] and in test [4] were 726 and 962, respectively.

Consider AGGACCGGAAGTGCCCGAGGGCGGCCGCAGAACGGT, for which the ETS1 binding intensity came to 8870 in test [1] and 16700 in test [3]. The RUNX1 binding intensity was found to be 719 in test [2] and 1320 in test [4].

As for GCAACGGAGTCCGGAAGAACCACAGAGACGCGGCTC, the ETS1 binding intensity in test [1] came out at 789; in test [3], 694. Further, the RUNX1 binding intensity in test [2] was determined as 730; in test [4], 858.

As for GGCCCCTGCTTCCGGGTGTGACGCGAACCGCGGGCA, the ETS1 binding intensity in test [1] is 616; in test [3], 1050. The RUNX1 binding intensity in test [2] amounted to 687; in test [4], 1400.

As to CTGCTAGCGGAAGCAGCCAAGCCCACAGGCTCCAGG, the ETS1 binding intensity turned out to be 942 in test [1] and 1140 in test [3]. The RUNX1 binding intensity in test [2] turned out to be 732; in test [4] it was 1040.

For the sequence AGTCCACACTACAGGAAACCACAGGCCTGAGCCCCA, the results for the ETS1 binding intensity in test [1] and in test [3] were 1580 and 3180, respectively. Further, the RUNX1 binding intensity in test [2] was determined as 2870; in test [4] it was 3440.

In the case of CAGAGAGAGGCCACATCCCTGTGGTCACACATACCC, the ETS1 binding intensity in test [1] was 428; in test [3], 590. The values for the RUNX1 binding intensity in test [2] and in test [4] were 980 and 1030, respectively.

In the case of AGGTTAATACCCGGAACTACCACAACCGTCTTCCCT, the ETS1 binding intensity in test [1] is 772; in test [3], 862. The RUNX1 binding intensity worked out at 1020 in test [2] and 985 in test [4].

As to TCCTTAATGGTTCCGGCGGCAGGGACCGCAGCGACG, the ETS1 binding intensity in test [1] worked out at 460; in test [3], 526. In addition, the RUNX1 binding intensity in test [2] came to 824; in test [4], 914.

Take AAACTACTTTCCTTCCTACCAAAACCACACTAAAGA: the ETS1 binding intensity in test [1] came to 620; in test [3] it was 844. The RUNX1 binding intensity came to 2140 in test [2] and 1920 in test [4].

Consider AGAGTCTTTTTTCCTGAGCGTTTGCGGTTTTGACTT, for which the ETS1 binding intensity in test [1] is 430; in test [3] it was 1690. For the same sequence, the RUNX1 binding intensity worked out at 10500 in test [2] and 19500 in test [4].

Consider ACAAGGAGGAAAAGGAAATGAACCACGAATAGCAAA, for which the results for the ETS1 binding intensity in test [1] and in test [3] were 1220 and 1160, respectively. For the same sequence, the RUNX1 binding intensity in test [2] was 817; in test [4], 948.

As for CCAAAATTGCCACGGAAACCACATCTTTCAGGCGAG, the ETS1 binding intensity turned out to be 486 in test [1] and 687 in test [3]. Further, the RUNX1 binding intensity is 1520 in test [2] and 1620 in test [4].

Regarding CTCTGAACTTCCTCTCTTTTAACCACAACTTACTAC, the ETS1 binding intensity came to 549 in test [1] and 1420 in test [3]. Further, the RUNX1 binding intensity turned out to be 10500 in test [2] and 14100 in test [4].

Take ACAAGAGGAAGTGAGTCTACCCATGATGCGGTCACA: the ETS1 binding intensity in test [1] is 707; in test [3], 4460. In addition, the RUNX1 binding intensity in test [2] was 891; in test [4] it was 1440.

In the case of AACACCTCACACTTCCTGCCCACAAGATAAGAGCCT, the figures for the ETS1 binding intensity in test [1] and in test [3] were 895 and 1910, respectively. In addition, the RUNX1 binding intensity turned out to be 1660 in test [2] and 3120 in test [4].

On to GGTGGCAACATCCTGGGGAGGGGAACCCACAGGGGA, for which the ETS1 binding intensity in test [1] is 364; in test [3] it was 452. In addition, the RUNX1 binding intensity in test [2] worked out at 835; in test [4] it was 1100.

Take TGCGCCGGGAGGAAGGGCTCCAAAACCACAGGGCGG: the ETS1 binding intensity in test [1] worked out at 411; in test [3], 1400. Moreover, the RUNX1 binding intensity was determined as 900 in test [2] and 927 in test [4].

As for CTCGCCCCATTTCCCGTAAATATCAGCCACAGACCA, the ETS1 binding intensity in test [1] stood at 546; in test [3], 464. Moreover, the figures for the RUNX1 binding intensity in test [2] and in test [4] were 1350 and 1900, respectively.

In the case of AGCCTTAATTACCCGGAAGTGCGGTCCCAGGGACTT, the ETS1 binding intensity in test [1] was determined as 8970; in test [3], 12200. Besides, the RUNX1 binding intensity in test [2] came to 768; in test [4], 1710.

As to AGAAGCAGGCATGCAGGATGTGGTTAGTGCATGGTA, the ETS1 binding intensity in test [1] stood at 2230; in test [3], 17400. Also, the RUNX1 binding intensity amounted to 900 in test [2] and 3740 in test [4].

Consider GCAGAAGGATTTCCTGTTTCAGGCAACCACAGCGAC, for which the figures for the ETS1 binding intensity in test [1] and in test [3] were 1630 and 2450, respectively. Further, the RUNX1 binding intensity stood at 773 in test [2] and 1510 in test [4].

Take CCAACTTTTGAGGGATGTGGTTACGTTTTCTAGATC: the ETS1 binding intensity in test [1] stood at 366; in test [3], 1440. Also, the RUNX1 binding intensity came out at 1410 in test [2] and 1620 in test [4].

Consider ACCTTCTGTTCCCTTCCTCAGACCGCAGGCGAGATG, for which the ETS1 binding intensity is 367 in test [1] and 835 in test [3]. The RUNX1 binding intensity in test [2] was determined as 1620; in test [4], 2230.

In the case of CAGGGTGGAAACAGGAAGAGAAACCACACTTAACCT, the ETS1 binding intensity was 1540 in test [1] and 7190 in test [3]. The RUNX1 binding intensity in test [2] was 845; in test [4], 1070.

As for TGAGAAAACAGGAAGCGCCCAGTCACCACAGAAAGC, the figures for the ETS1 binding intensity in test [1] and in test [3] were 2910 and 5290, respectively. Moreover, the RUNX1 binding intensity in test [2] stood at 765; in test [4] it was 1330.
